Assay outcomes: PubChem, several laboratories
CYP2C9 inh = human CYP2C9 inhibition | P11712 | AID 777 | 20% of 96,000 active | inhibition, % at 5 µM | CYP2C9 Supersomes, luciferin-H conversion, luminescence;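 active means blocking of liver enzyme CYP2C9 beyond about 50% at 5 µM, limit read from the data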
Target sequence (P11712 whole entry, looked up): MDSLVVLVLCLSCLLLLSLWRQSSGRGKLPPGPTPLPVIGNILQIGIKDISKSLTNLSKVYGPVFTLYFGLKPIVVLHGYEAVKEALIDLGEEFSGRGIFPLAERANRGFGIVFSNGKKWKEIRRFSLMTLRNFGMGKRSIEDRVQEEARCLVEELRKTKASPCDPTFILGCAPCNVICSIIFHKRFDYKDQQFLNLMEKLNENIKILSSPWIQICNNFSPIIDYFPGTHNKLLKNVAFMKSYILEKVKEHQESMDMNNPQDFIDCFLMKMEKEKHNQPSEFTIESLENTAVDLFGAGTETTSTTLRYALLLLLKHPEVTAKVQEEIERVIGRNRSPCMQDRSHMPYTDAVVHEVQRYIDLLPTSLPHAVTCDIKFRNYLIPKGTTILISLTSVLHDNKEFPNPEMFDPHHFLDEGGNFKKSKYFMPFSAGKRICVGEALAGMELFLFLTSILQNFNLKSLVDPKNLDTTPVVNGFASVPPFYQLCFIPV
MRP-1 activ = activates MRP-1 | H69AR cells + doxorubicin, viability rescue, CellTiter-Glo | viability increase, % at 10 µM | 0.61% of 140,000 active;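 active means viability gain under doxorubicin at or above a set limit, the compound median plus 3 SD, cut at about 4.7% in these data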;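 further: MRP-1 overexpressing cells given doxorubicin 25 µM after compound pretreatment; 18-22 h compound pretreatment then 72 h with doxorubicin before readout; 0% = doxorubicin-only wells and 100% = vehicle-treated cells without doxorubicin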
CYP2C9 act = CYP2C9 (human) activation. recombinant CYP2C9, luciferin-H conversion, luminescence; hits give high values; factor 1 = untreated enzyme, 0 = blocked. activation factor at 5 µM. 1.4% of 96,000 active. AID 1024;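 active means activation factor of 2 or more for CYP2C9 at a 5 µM dose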;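 further: 0 = sulfaphenazole-blocked wells and 1 = vehicle-only wells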
CYP2C19 inhib = human CYP2C19 inhibition | CYP2C19 Supersomes, luciferin-H EGE luminescence, 30 min | AID 778 | P33261 | 21% of 96,000 active | inhibition, % at 5 µM;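 active means CYP2C19 inhibition above a set limit at 5 µM in the primary screen, cut at about 50% in these data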;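 further: plate controls were negative control wells for no effect and 2.5 mM tranylcypromine positive control for full effect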
CYP2C19 act = cytochrome P450 2C19 (human) activation. P33261. recombinant CYP2C19, luciferin-H EGE luminescence; hits give high values; 0 = fully inhibited enzyme, 1 = untreated enzyme. activation factor at 5 µM. 96,000 tested, under 10 active. AID 1025;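 active means activation factor of at least 2 at 5 µM in the primary screen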;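 further: 0 = wells with 2.5 mM tranylcypromine and 1 = vehicle-only wells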
MRP resist rev = compounds reversing MRP-mediated drug resistance; H69AR cells + 2 uM doxorubicin, CellTiter-Glo, 72 h; differential viability (reversal), % at 10 µM; 0.04% of 85,000 active;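 active means viability drop by adding the cancer drug above about 55%, with treated viability meeting a 40% cutoff, limit read from the data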;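 further: viability without doxorubicin minus viability with 2 µM doxorubicin for each compound; larger differential means the compound sensitizes cells more to doxorubicin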
An asterisk follows results filed as active; . = no result shown. Most compounds without a hit are left out; they make up all but 21% or so of the library.

SMILES	CYP2C9 inh	MRP-1 activ	CYP2C9 act	CYP2C19 inhib	CYP2C19 act	MRP resist rev
CC1=NN(c2ccccc2)C(=O)/C1=C/c1c(O)[nH]c(=S)[nH]c1=O	30	-2	0.7	5	0.9	.
CN(Cc1ccccc1)Cc1ccccc1OC(=O)N(C)C	-6	-1	1.1	54*	0.5	1
COc1ccc(N2CCN(C(CNC(=O)Oc3ccccc3)c3cccnc3)CC2)cc1 (configuration not stated)	-2	-3	1	7	0.9	4
O=C1NC(=O)C(=Cc2ccc(OCC(=O)N3CCOCC3)cc2)C(=O)N1	.	-2	.	.	.	.
COC(=O)c1c(C)n(Cc2ccc3c(c2)OCO3)c2ccc(O)cc12	79*	-4	0.2	82*	0.2	-5
Cc1ccc(CN2C(=O)NC(=O)C3(Cc4c(nc5ccccn5c4=O)N4CCCCCC43)C2=O)cc1 (configuration not stated)	27	8.8*	0.7	1	1	-35
Cc1ccccc1C1=NCC(=O)N(CC(=O)N2CCCCC2)c2sc(C)c(C)c21	40	-1	0.6	45	0.6	.
CCc1c(C)nc(N)nc1N1N=C1SCC(N)=O	-20	0	1.2	-18	1.2	10
OC(c1ccncc1)(c1ccc(F)cc1)c1ccc(F)cc1	.	-2	.	.	.	.
CC(C)Sc1nnc([C@@H](N)Cc2c[nH]c3ccccc23)o1	18	-1	0.8	77*	0.2	-5
COCCOC(=O)c1c(C)oc2ccc(OC(=O)N(C)C)cc12	42	-3	0.6	63*	0.4	2
Cc1ccc(N2C(=O)NC(=O)C(CCc3ccccn3)(Cc3cccc(Cl)c3Cl)C2=O)cc1 (configuration not stated)	.	-2	.	.	.	.
COc1ccc(CCN(C)Cc2ccncc2)cc1OC	67*	-1	0.3	82*	0.2	-20
CCCCn1c(O)c(C(C)=NCc2ccc(F)cc2)c(=O)[nH]c1=O	50	2	0.5	23	0.8	-11
Cc1ccc(-n2nc(C)c(C3C(C#N)=C(N)Oc4c3c(=O)oc3ccccc43)c2Cl)cc1 (configuration not stated)	98*	-5	0	41	0.6	.
Cc1nn(C2CCOC(C)(C)C2)c2c1C(c1ccc3c(c1)OCO3)SCC(=O)N2 (configuration not stated)	-8	-1	1.1	-3	1	10
CCC1CCCCN1CC(=O)c1ccc(OC(F)F)cc1 (configuration not stated)	.	0	.	.	.	.
CSC1=NP(=S)(SC)N2CCCC2=C1C#N (configuration not stated)	24	29*	0.8	47	0.5	-10
CCC(CO)Nc1ccc([N+](=O)[O-])c2cccnc12 (configuration not stated)	27	-2	0.7	58*	0.4	.
Cn1c(O)c(C=NCc2ccco2)c(=O)n(C)c1=O	28	-1	0.7	52*	0.5	1
Cc1oc(-c2ccccc2F)nc1CS(=O)CC(=O)N1CCC2(CC1)OCCO2 (configuration not stated)	-4	-4	1	-8	1.1	1
O=c1cccc2n1CC1CC2CN(Cc2c(Cl)cccc2Cl)C1 (configuration not stated)	70*	-2	0.3	97*	0	-4
Cn1c(O)c(/C=C/C=Nc2ccccc2)c(=O)n(C)c1=S	.	1	.	.	.	.
Cc1cccc(CNCCc2ccccc2)n1	.	-3	.	.	.	.
Cn1c(O)c(C=NCCc2c[nH]c3ccccc23)c(=O)n(C)c1=O	0	-3	1	-9	1.1	.
SMILES	CYP2C9 inh	MRP-1 activ	CYP2C9 act	CYP2C19 inhib	CYP2C19 act	MRP resist rev
COCCOC(=O)C1=C(N)Oc2c(c(=O)oc3ccccc23)C1c1ccncc1 (configuration not stated)	97*	-1	0	96*	0	5
COC(=O)c1ccc(N2C(=O)CC(N3CCC(n4c(=O)[nH]c5ccccc54)CC3)C2=O)cc1 (configuration not stated)	24	-1	0.8	60*	0.4	4
Cc1cc2c(C(F)(F)F)cc(=O)oc2c2c1NCCC2	-143	0	2.4*	6	0.9	1
O=C1NC(=O)C2(Cc3ccccc3N3CCCC32)C(=O)N1c1cccc(Cl)c1 (configuration not stated)	16	-3	0.8	11	0.9	-3
O=C(c1cnn2c(C(F)(F)F)cc(-c3ccccc3)nc12)N1CCC2(CC1)OCCO2	14	-2	0.9	23	0.8	-3
CCCN(CC#CCOc1ccc(OC)cc1)CCC	15	-3	0.8	19	0.8	3
O=[N+]([O-])NC1=NCN(Cc2ccco2)CN1Cc1ccco1	.	-2	.	.	.	.
CN(C)C(=O)Oc1ccc(OC(=O)N(C)C)cc1	19	0	0.8	9	0.9	9
COc1cc(C2SCC(=O)Nc3c2c(C)nn3-c2ccccc2)cc(OC)c1OC (configuration not stated)	69*	-1	0.3	79*	0.2	-7
C[C@@H]1C2C[C@@]34COC(=O)C3=CC=C[C@H]4[C@@]13C[C@H](c1ccoc1)O[C@@H]3O2	.	-2	.	.	.	.
CCOC(=O)CNC(=O)CSP(=S)(OCC)OCC	70*	-2	0.3	96*	0	.
CC(C)C12CN3CCN(CC(C3)/C1=N\O)C2	40	0	0.6	18	0.8	17
CCC(=NCc1ccco1)c1c(O)n(-c2ccc(C)cc2)c(=O)[nH]c1=O	18	-3	0.8	24	0.8	14
CN1CCc2nc3sc(C#N)c(N)c3c(-c3cccs3)c2C1	56*	-3	0.4	10	0.9	2
CCOC(=O)[C@@]12C(=O)C(=O)N[C@]1(c1ccccc1)C1OCCCC12 (some centres not stated)	.	-2	.	.	.	.
COCCNC(=O)c1c(NC(=O)c2ccco2)n(Cc2ccccc2)c2nc3ccccc3nc12	76*	-5	0.2	38	0.6	-18
C=CCn1c(O)c(C(CC)=NCCc2ccccc2)c(=O)[nH]c1=O	26	-3	0.7	36	0.6	-14
CCCCSC1=NN1c1nc(N)nc(C)c1CC	34	0	0.7	39	0.6	-7
CC1(C)CN=C(Nc2ccc(F)c(F)c2)S1	26	.	0.7	62*	0.4	-7
CN(C)P(=O)(CCl)Nc1ccccc1 (configuration not stated)	.	2	.	.	.	.
CCN(CCNc1ccc([N+](=O)[O-])c2cccnc12)S(=O)(=O)c1ccccc1	.	0	.	.	.	.
CC(=NCc1ccco1)c1c(O)n(-c2ccccc2)c(=O)[nH]c1=O	12	0	0.9	56*	0.4	8
N=C1c2ccccc2CN1CC(=O)c1ccccc1	.	-3	.	.	.	.
O=c1[nH]c(=O)n(-c2cccc3ccccc23)c(O)c1C=NCCCn1ccnc1	75*	0	0.3	22	0.8	0
O=C(CNC1CCCCC1)N1CCC2(CC1)OCCO2	-22	-2	1.2	9	0.9	-3
CN1CCc2c(C#N)c(Cl)nc(Cl)c2C1	.	-6	.	.	.	.
